L3MBTL1 block: qHTS Assay for the Inhibitors of L3MBTL1; AlphaScreen L3MBTL1–H3K9me1 peptide binding; hit rate 0.66% among 230,000; Potency, µM (highest dose often 57.1 µM), usual class: inhibitors; AID 485360, 2010; Lethal(3)malignant brain tumor-like protein 1 (Homo sapiens), Q9Y468; note: nearly all actives have a fitted effect of over 60% in size
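AlphaScreen proximity signal between nickel-chelate acceptor and streptavidin donor beads (final 10 ug/mL) reports binding of 50 nM L3MBTL1 to 75 nM biotin-H3 K9me1 peptide; complex incubated with compounds 30 min at room temperature; cefsulodin titration as control.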
Six1-Eya2 inh: qHTS Assay for Inhibitors of the Six1/Eya2 Interaction; AlphaScreen GST-Six1/His-Eya2 binding, biochemical; stronger effect = lower value; Homeobox protein SIX1 (Homo sapiens) + Protein phosphatase EYA2 (Homo sapiens), …; AID 651725, 2012; activity change, % (concentration not given with the values); hit rate 0.56% among 360,000; in the data active = activity change below about -65%; inconclusive = mostly about -30% to -63%
Target sequence (O00167 whole entry, looked up): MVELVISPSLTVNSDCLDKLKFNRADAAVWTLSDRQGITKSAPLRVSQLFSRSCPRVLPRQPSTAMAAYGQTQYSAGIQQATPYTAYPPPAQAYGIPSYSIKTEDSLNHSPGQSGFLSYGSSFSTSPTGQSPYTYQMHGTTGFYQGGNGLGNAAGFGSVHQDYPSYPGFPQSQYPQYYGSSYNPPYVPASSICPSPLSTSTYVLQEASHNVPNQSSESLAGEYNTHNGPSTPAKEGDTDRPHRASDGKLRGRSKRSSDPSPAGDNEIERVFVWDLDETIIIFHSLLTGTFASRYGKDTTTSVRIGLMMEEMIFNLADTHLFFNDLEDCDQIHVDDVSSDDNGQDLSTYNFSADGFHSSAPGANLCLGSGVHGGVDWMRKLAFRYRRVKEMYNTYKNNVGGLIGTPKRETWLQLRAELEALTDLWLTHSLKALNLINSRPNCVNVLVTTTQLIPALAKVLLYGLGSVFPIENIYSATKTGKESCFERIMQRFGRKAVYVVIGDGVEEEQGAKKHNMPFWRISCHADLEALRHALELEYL
Target sequence (Q15475 whole entry, looked up): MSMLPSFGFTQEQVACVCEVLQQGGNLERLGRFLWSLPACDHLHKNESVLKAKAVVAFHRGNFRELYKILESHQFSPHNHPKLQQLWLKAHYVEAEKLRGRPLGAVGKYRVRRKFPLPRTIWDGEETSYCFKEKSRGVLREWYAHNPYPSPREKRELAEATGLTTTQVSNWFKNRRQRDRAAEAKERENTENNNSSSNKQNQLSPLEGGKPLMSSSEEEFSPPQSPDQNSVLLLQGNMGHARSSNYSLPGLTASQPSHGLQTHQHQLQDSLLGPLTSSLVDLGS
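Homogeneous AlphaScreen proximity assay pairing GST-Six1 with His-tagged Eya2 (added as 5X mix: 250 nM and 500 nM) in 50 mM Tris pH 8.0, 300 mM NaCl, 1 mM TCEP. Glutathione donor and nickel acceptor beads; 1 h, 37 °C, dark.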
CtBP-E1A inh: qHTS Assay for Inhibitors of the CtBP/E1A Interaction. AlphaScreen GST-E1A/His-CtBP binding, 1536-well; stronger effect = lower value. activity change, % (no concentration beside the values). CtBP / adenovirus E1A interaction (AlphaScreen). hit rate 0.49% among 340,000; in the data active = activity change below about -65%; inconclusive = mostly about -30% to -63%
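Protein mix (5X: 125 nM each GST-E1A, His-CtBP) was incubated with pinned compound 2 h at 37 deg C in dark, in 50 mM Tris pH 8.0 buffer with 300 mM NaCl. Glutathione donor and nickel acceptor beads followed; AlphaScreen signal read after 1 h.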
B2AR arrestin: qHTS assay of beta-arrestin-biased ligands of beta2-adrenergic receptor; beta-arrestin recruitment to beta2AR, cell-based reporter; Potency, µM (titrated, usually from 46.1 µM), most hits filed as activators; hit rate 0.02% among 330,000; note: nearly all actives have a fitted effect of over 65% in size
Eya2 phos inh: qHTS Assay for Inhibitors of the Phosphatase Activity of Eya2; hit rate 0.006% among 330,000; Potency, µM (highest dose often 76.9 µM), hits mostly inhibitors; recombinant Eya2, OMFP fluorescence dephosphorylation (OMFP is methylfluorescein phosphate); Protein phosphatase EYA2 (Homo sapiens), O00167
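Eya2 (0.2 uM) preincubated 10 min at ambient with compound, then OMFP substrate added at 50 uM; 10 min reaction in 50 mM HEPES pH 7.5, 50 mM NaCl, 5 uM MgCl2, 0.05% BSA, 1 mM DTT. Fluorescence read at Ex 485/Em 525 nm.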
Numbers stand for hits. The list is not random: actives were taken first. Their share in the collection is about 0.9%. Unless noted, calls come from the whole dose curve; as a rule, active = well fitted curve in the direction sought with a large enough effect; inconclusive = small, poorly fitted or top-dose-only effect, or another doubt; inactive = no such curve, though single readings can be large; an effect the other way counts as inactive or inconclusive.

`O=[N+]([O-])c1cc([As](=O)(O)c2ccc(O)c([N+](=O)[O-])c2)ccc1O` gave L3MBTL1 block inactive, Six1-Eya2 inh inactive, CtBP-E1A inh inactive, B2AR arrestin inactive and Eya2 phos inh inactive.
O=C1NC(=O)N(c2ccccc2)C(=O)/C1=C\c1ccc([N+](=O)[O-])s1 was read as Six1-Eya2 inh inconclusive, CtBP-E1A inh inactive, B2AR arrestin inactive and Eya2 phos inh inactive.
`C[C@]12Cc3cn4c(nc3C=C1CCC1C2CC[C@@]2(C)[C@H]1CC[C@@]2(O)C#N)nc1ccccc14` (stereo not given in full) gave Eya2 phos inh inactive.
Screening CCCCn1c(NC(=O)c2ccc(Br)o2)c(C(=O)OCC)c2nc3ccccc3nc21 returned L3MBTL1 block inactive, Six1-Eya2 inh inactive, CtBP-E1A inh inactive, B2AR arrestin inactive and Eya2 phos inh inactive.
Screening O=[N+]([O-])c1cc(-c2ccc([As](=O)(O)O)cc2)ccc1[As](=O)(O)O returned L3MBTL1 block 22µM, B2AR arrestin inactive and Eya2 phos inh inactive.
Screening O=C(Oc1ccc2cc(Br)ccc2c1)N1CCCCCC1 returned L3MBTL1 block inactive, B2AR arrestin inactive and Eya2 phos inh inactive.
Cc1c(N=Nc2c(O)n(Cc3ccccc3)c(=O)[nH]c2=O)c(=O)n(-c2ccccc2)n1C was read as L3MBTL1 block inconclusive, Six1-Eya2 inh -89, CtBP-E1A inh -72, B2AR arrestin inactive and Eya2 phos inh inactive.
Cc1ccc(-n2c(O)c(C=NCc3ccco3)c(=O)[nH]c2=S)cc1C was read as L3MBTL1 block 32µM, Six1-Eya2 inh inactive, CtBP-E1A inh inactive, B2AR arrestin inactive and Eya2 phos inh inactive.
Screening O=c1c2ccccc2nc(/C=C/c2cccnc2)n1Cc1ccccc1 returned L3MBTL1 block 6.3µM, Six1-Eya2 inh -71, CtBP-E1A inh inactive, B2AR arrestin inactive and Eya2 phos inh inactive.
For O=c1[nH]c(=O)n(-c2cccc(Cl)c2)c(O)c1/C=N/c1ccccn1 the results were L3MBTL1 block inactive, Six1-Eya2 inh inactive, CtBP-E1A inh inactive, B2AR arrestin inactive and Eya2 phos inh inactive.
Cn1ncnc2c(=O)n(C)c(=O)nc1-2 was read as L3MBTL1 block inactive, Six1-Eya2 inh inactive, CtBP-E1A inh inconclusive, B2AR arrestin inactive and Eya2 phos inh 20µM.
Screening CC(C)CC(=O)Nc1ccc(C(=O)Cn2c(=O)oc3ccccc32)cc1 returned L3MBTL1 block inconclusive, Six1-Eya2 inh inactive, B2AR arrestin inactive and Eya2 phos inh inactive.
`CCCCn1c(NS(=O)(=O)c2ccccc2)c(C(=O)OCC)c2nc3ccccc3nc21` gave L3MBTL1 block 4.5µM, Six1-Eya2 inh inactive, CtBP-E1A inh inactive, B2AR arrestin inactive and Eya2 phos inh inactive.
Screening CC1CN(c2ccccc2)NC1=O (stereo not given) returned L3MBTL1 block inconclusive, Six1-Eya2 inh inactive, CtBP-E1A inh inactive, B2AR arrestin inactive and Eya2 phos inh inactive.
COc1ccc(-c2cc(=NCCCCCC(=O)O)c3cc(C)ccc3o2)cc1 was read as Six1-Eya2 inh -83, CtBP-E1A inh -90, B2AR arrestin inactive and Eya2 phos inh inactive.
`COc1ccc(-c2cc(=Nc3cccc(C(=O)O)c3)c3cc(C)ccc3o2)cc1` gave Six1-Eya2 inh inactive, CtBP-E1A inh inactive, B2AR arrestin inactive and Eya2 phos inh inactive.
Screening CN(C)[C@@H]1C(=O)C(C(N)=O)=C(O)[C@@]2(O)C(=O)C3=C(O)c4c(O)cccc4[C@@](C)(O)C3[C@H](O)C12 (stereo not given in full) returned L3MBTL1 block 3.2µM, Six1-Eya2 inh inactive, CtBP-E1A inh -67, B2AR arrestin inactive and Eya2 phos inh inactive.
`Oc1ccc2c3c1O[C@H]1c4oc5ccccc5c4C[C@@]4(O)C(C2)N(CC2CC2)CCC314` (stereo not given in full) gave Eya2 phos inh inactive.
For N/C(=N\N=C/c1ccc(-c2ccc(O)c(C(=O)O)c2)o1)N[N+](=O)[O-] the results were L3MBTL1 block 11µM, Six1-Eya2 inh inconclusive, CtBP-E1A inh inconclusive, B2AR arrestin inactive and Eya2 phos inh inactive.
`N#CCCN` gave Eya2 phos inh inactive.
Screening Cc1nc2ccccc2c(=O)n1/N=C/c1cc(Br)cc(Br)c1O returned Six1-Eya2 inh -66 and CtBP-E1A inh -78.
Screening NP(=O)(OCCCc1ccccc1)Oc1ccc(Cl)cc1 (stereo not given) returned L3MBTL1 block 14µM, Six1-Eya2 inh inactive, CtBP-E1A inh inactive, B2AR arrestin inactive and Eya2 phos inh inactive.
For COC(=O)C1=C(c2ccc(OCc3ccccc3)cc2)C[C@@H]2CC[C@H]1N2C(=O)NCc1ccc(OC)c(OC)c1 the results were L3MBTL1 block inactive, Six1-Eya2 inh inactive, CtBP-E1A inh inconclusive, B2AR arrestin 18µM and Eya2 phos inh inactive.
Screening COc1ccc2nc(/N=C/c3c(O)n(-c4cccc(Cl)c4)c(=O)[nH]c3=O)sc2c1 returned L3MBTL1 block inactive, Six1-Eya2 inh -71, CtBP-E1A inh inconclusive, B2AR arrestin inactive and Eya2 phos inh inactive.
`O=C1C(Cl)=C(N2CCOCC2)C(=O)N1c1ccccc1F` gave L3MBTL1 block inconclusive, Six1-Eya2 inh inactive, CtBP-E1A inh inactive, B2AR arrestin inactive and Eya2 phos inh inactive.
Screening CCN1C(=O)NC(=O)/C(=C\c2cn(CC(=O)O)c3ccccc23)C1=O returned B2AR arrestin inactive and Eya2 phos inh inactive.
`O=C(O)Cn1cc(/C=C2\C(=O)NC(=O)N(Cc3ccco3)C2=O)c2ccccc21` gave L3MBTL1 block 5µM, Six1-Eya2 inh inconclusive, CtBP-E1A inh inactive, B2AR arrestin inactive and Eya2 phos inh inactive.
`COc1ccc(OC)c(N2C(=O)NC(=O)/C(=C\c3ccc([N+](=O)[O-])s3)C2=O)c1` gave L3MBTL1 block 10µM, Six1-Eya2 inh -67, CtBP-E1A inh inconclusive, B2AR arrestin inactive and Eya2 phos inh inactive.
Screening c1ccc2sc(C3(N4CCCCC4)CCCCC3)cc2c1 returned Eya2 phos inh inactive.
NC(=NCCC[C@H](N)C(=O)O)N[N+](=O)[O-] was read as Eya2 phos inh inactive.
For Cc1nc2ccccc2c(=O)n1-c1ccc(Br)cn1 the results were L3MBTL1 block inactive, Six1-Eya2 inh inactive, CtBP-E1A inh inactive, B2AR arrestin inactive and Eya2 phos inh inactive.
`NC(Cc1ccc(Cl)cc1)c1csc(Nc2cnccn2)n1` (stereo not given) gave Six1-Eya2 inh -72 and CtBP-E1A inh inconclusive.
Cc1ccc(N=Nc2cc(C)ccc2N)cc1 was read as L3MBTL1 block 14µM, Six1-Eya2 inh inconclusive, CtBP-E1A inh -80, B2AR arrestin inactive and Eya2 phos inh inactive.
CCCn1c(C)c(C(=O)c2ccc3ccccc3c2)c2ccccc21 was read as Eya2 phos inh inactive.
